# Reference: the supplement of paper PMC9262897, “Low-cost anti-mycobacterial drug discovery using engineered E. coli” (Nature Communications, 2022)
# Where a name gives a salt, the structure may show the parent alone. ± gives the standard deviation of the averaged measurements.
# Assays:
# Assay in all cases: growth (OD600 after 10 h); higher = more growth (less inhibition)
# [1] = system: E. coli TESEC Alr+ wild-type control; settings: compound 0.1 mM; raw OD600 reference: median of DMSO wells 0.241, cell-free background 0.041
# Protocol: (§1)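 TESEC Mtb Alr E. coli, or the Alr+ wild-type control, in 384-well plates with Prestwick library compounds at 0.1 mM and 1% DMSO, across arabinose induction levels of 1E3 to 1E7 nM. Growth is read as OD600 after 10 h at 37 °C in triplicate biological replicates.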
# E. coli TESEC Mtb Alr [2] = settings: compound 0.1 mM
# Protocol: as §1
# E. coli TESEC Mtb Asd = settings: compound 0.1 mM
# Protocol: (§2)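 TESEC E. coli strains in which the native enzyme is deleted and replaced by arabinose-inducible Mtb Asd, DapB, CysH or TrpD, each grown in its selective medium. Strains were screened against the Prestwick library at 0.1 mM and 1% DMSO in 384-well format at low and high arabinose induction. Growth is read as OD600 after 10 h in triplicate.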
# E. coli TESEC Mtb DapB = settings: compound 0.1 mM
# Protocol: as §2
# [3] = system: E. coli TESEC Alr+ wild-type control; settings: compound 0.1 mM; raw OD600 reference: median of DMSO wells 0.49, cell-free background 0.052
# Protocol: (§3)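 TESEC Mtb Alr E. coli (ΔaraC ΔtolC ΔentC Δalr ΔdadX, arabinose-inducible Mtb Alr) or the Alr+ wild-type control strain, grown in defined M9-fructose medium without D-alanine in 96-well plates with Prestwick library compounds at 0.1 mM and 1% DMSO. Low Alr induction is 0.1 µM arabinose and high induction is 10 mM arabinose.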
# E. coli TESEC Mtb Alr [4] = settings: compound 0.1 mM; remark: listed apart in the source
# Protocol: as §3
# [5] = arabinose 1000 nM, raw OD600 reference: median of DMSO wells 0.294, cell-free background 0.041
# [6] = arabinose 10000 nM, raw OD600 reference: median of DMSO wells 0.264, cell-free background 0.041
# [7] = arabinose 100000 nM, raw OD600 reference: median of DMSO wells 0.201, cell-free background 0.041
# [8] = arabinose 1000000 nM, raw OD600 reference: median of DMSO wells 0.193, cell-free background 0.041
# [9] = arabinose 10000000 nM, raw OD600 reference: median of DMSO wells 0.146, cell-free background 0.041
# [10] = arabinose induction (level): High, raw OD600 reference: median of DMSO wells 0.331, cell-free background 0.041
# [11] = arabinose induction (level): Low, raw OD600 reference: median of DMSO wells 0.417, cell-free background 0.041
# [12] = arabinose induction (level): High, raw OD600 reference: median of DMSO wells […], cell-free background 0.041
# [13] = arabinose induction (level): Low, raw OD600 reference: median of DMSO wells 0.227, cell-free background 0.041
# [14] = arabinose 100 nM, raw OD600 reference: median of DMSO wells 0.413, cell-free background 0.052
# [15] = arabinose 10000000 nM, raw OD600 reference: median of DMSO wells […], cell-free background 0.052
Structure (SMILES),growth [1],growth (E. coli TESEC Mtb Alr [2]; [5]),growth (E. coli TESEC Mtb Alr [2]; [6]),growth (E. coli TESEC Mtb Alr [2]; [7]),growth (E. coli TESEC Mtb Alr [2]; [8]),growth (E. coli TESEC Mtb Alr [2]; [9]),growth (E. coli TESEC Mtb Asd; [10]),growth (E. coli TESEC Mtb Asd; [11]),growth (E. coli TESEC Mtb DapB; [12]),growth (E. coli TESEC Mtb DapB; [13]),growth [3],growth (E. coli TESEC Mtb Alr [4]; [14]),growth (E. coli TESEC Mtb Alr [4]; [15])
Nc1nc(N)nc(-c2cc(Cl)ccc2Cl)n1 [Irsogladine maleate],0.238 ± 0.0051,0.298 ± 0.013,0.2393 ± 0.0018,0.207 ± 0.011,0.173 ± 0.0041,0.143 ± 0.0066,0.297 ± 0.072,0.406 ± 0.025,0.197 ± 0.019,0.211 ± 0.017,0.589 ± 0.1,0.402 ± 0.0076,0.357 ± 0.0079
CNCCCN1c2ccccc2CCc2ccccc21 [Desipramine hydrochloride],0.184 ± 0.0044,0.228 ± 0.021,0.275 ± 0.013,0.199 ± 0.021,0.1277 ± 0.00069,0.168 ± 0.0031,0.157 ± 0.011,0.222 ± 0.03,0.171 ± 0.014,0.202 ± 0.0094,0.578 ± 0.053,0.403 ± 0.01,0.287 ± 0.011
CCOC(=O)Nc1ccc2c(c1)N(C(=O)CCN1CCOCC1)c1ccccc1S2 [Moricizine hydrochloride],0.157 ± 0.0017,0.202 ± 0.0069,0.222 ± 0.0081,0.196 ± 0.012,0.1097 ± 0.00081,0.14 ± 0.0063,0.175 ± 0.018,0.228 ± 0.083,0.168 ± 0.0088,0.199 ± 0.022,0.354 ± 0.0077,0.3937 ± 0.0035,0.258 ± 0.022
C/C=C(/C(=C/C)c1ccc(O)cc1)c1ccc(O)cc1 [Dienestrol],0.0526 ± 0.0075,0.0496 ± 0.0047,0.0394 ± 0.0002,0.0419 ± 0.0015,0.0393 ± 0.0001,0.0759 ± 0.031,0.0492 ± 0.0033,0.0498 ± 0.0031,0.122 ± 0.035,0.0554 ± 0.0074,0.139 ± 0.14,0.0576 ± 0.014,0.05137 ± 0.00032
CC(Oc1c(Cl)cccc1Cl)C1=NCCN1 (centres undefined) [Lofexidine],0.211 ± 0.008,0.27 ± 0.0089,0.259 ± 0.016,0.179 ± 0.015,0.172 ± 0.0071,0.139 ± 0.0016,0.261 ± 0.069,0.464 ± 0.093,0.205 ± 0.013,0.206 ± 0.012,0.555 ± 0.044,0.406 ± 0.0098,0.331 ± 0.032
CC(C(=O)O)c1ccc(N2Cc3ccccc3C2=O)cc1 (centres undefined) [Indoprofen],0.219 ± 0.011,0.264 ± 0.018,0.249 ± 0.0066,0.178 ± 0.0022,0.189 ± 0.0034,0.128 ± 0.0066,0.345 ± 0.075,0.353 ± 0.053,0.206 ± 0.016,0.186 ± 0.0097,0.486 ± 0.053,0.424 ± 0.013,0.361 ± 0.007
N=C(N)NCc1cccc(I)c1 [Iobenguane sulfate],0.231 ± 0.005,0.289 ± 0.0045,0.267 ± 0.0098,0.238 ± 0.029,0.202 ± 0.012,0.149 ± 0.011,0.29 ± 0.018,0.425 ± 0.056,0.188 ± 0.0051,0.265 ± 0.04,0.488 ± 0.019,0.409 ± 0.016,0.384 ± 0.013
CC(C)(C)CC(C)(C)c1ccc(OCOCCOCCO)c(Cc2cc(C(C)(C)CC(C)(C)C)cc(Cc3cc(C(C)(C)CC(C)(C)C)ccc3OCOCCOCCO)c2OCOCCOCCO)c1 [Tyloxapol],0.341 ± 0.018,0.323 ± 0.0088,0.256 ± 0.0056,0.455 ± 0.027,0.171 ± 0.0031,0.261 ± 0.032,0.475 ± 0.018,0.509 ± 0.0063,0.217 ± 0.018,0.261 ± 0.033,0.4593 ± 0.0043,0.418 ± 0.016,0.4093 ± 0.0033
